Results with a measured potency or affinity are listed apart. Calls of active or inactive are those of the source. How the calls were made is not given here.
target: KSHV LANA C-terminal domain (residues 932-1162) binding to LBS DNA (UniProt O40947); test: inhibitors of C-LANA binding to LBS DNA, dose response, biochemical, fluorescence polarization, cherry-picked samples (AID 504725); settings: MBP-C-LANA / FAM-LBS DNA fluorescence polarization, percent change from plate compound-well median; series mostly up to 35 µM; activity change, negative = inhibition: at the top concentration

Activity change, negative = inhibition, inactive:
COc1ccc(NC(=O)CN(C)CC(=O)Nc2ccc(N3CCOCC3)cc2)c([N+](=O)[O-])c1 -0.918%
N=c1ccn(Cc2ccc(Cl)cc2)cc1 -0.38%
CCN(C(=O)COC(=O)c1nc2nc(C)cc(C)n2n1)C1CCCCC1 0.538%
Cc1cc(C)n2nc(C(=O)OC(C)C(=O)c3cc(C)c(C)cc3C)nc2n1 (stereo not drawn) 0.75%
CC1CCCN(C(=O)C(=O)c2cn(CC(=O)N3CCCCCC3)c3ccccc23)C1 (stereo not drawn) -6.83%
O=C(c1cccc(S(=O)(=O)NCc2ccccc2)c1)N1CCN(c2ccccc2Cl)CC1 -13%
CCNC(=O)COC(=O)c1cccc(Br)c1 0.804%
CSc1n[nH]c(=O)n1-c1cccc(Cl)c1 1.84%
CCN(Cc1ccccc1)S(=O)(=O)c1cc2[nH]c(=O)c(=O)[nH]c2cc1C -5.2%
COc1ccc(-c2cc(C(=O)N(C)CCc3ccc(OC)c(OC)c3)c3ccccc3n2)cc1 0.133%
Cc1nn(CC(=O)c2ccc(Br)s2)c(C)c1[N+](=O)[O-] 16.6%
CCn1c(-c2ccc([N+](=O)[O-])cc2)n[nH]c1=S 4.45%
CCCOc1ccc(C=Nc2ccc(OC)c(S(=O)(=O)N3CCOCC3)c2)c(O)c1 -2.04%
COc1ccccc1CNC(=O)CCS(=O)(=O)c1cccs1 0.006%
Cc1c(NC(=O)CCC2CCCCC2)cc(C(=O)N2CCOCC2)cc1[N+](=O)[O-] -0.626%
O=C(Nc1ccc(Br)cn1)c1cccc2ccccc12 3.91%
CCOC(=O)c1c(C)n(C)c2ccc(OCCN(C)C)cc12 -3.37%
CN1CCN(C(=S)c2ccc(N(C)C)cc2)CC1 1.86%
COc1cccc(C2CC(=O)Nc3cc4c(cc32)CCC4)c1 (stereo not drawn) -1.11%
COc1ccc(N(CC(=O)NCc2ccc3c(c2)OCO3)C(=O)c2csnn2)cc1 -0.054%
COC(=O)\C(C(C)=O)=C(/C=C/C=C/C=C/N(C)C)N(C)C 0.45%
CC(=O)Nc1ccc(S(=O)(=O)Nc2ccccc2N2CCOCC2)cc1 -0.673%
Cn1cc(C(=O)c2ccc(Cl)cc2Cl)cc1C(=O)N/N=C(\N)COc1ccccc1 -0.182%
CN(C)/C=N/c1nc2nccc(-c3ccc(Cl)cc3)n2n1 5.16%
O=S(=O)(O)c1cccc2cccc(Nc3ccccc3)c12 -0.146%
C=CCNC(=O)c1cn(CC)c2cc(N3CCN(C(=O)c4ccco4)CC3)c(F)cc2c1=O 4.41%
Cc1cc(C)nc(SCC(=O)N/N=C/c2cc(C)n(-c3ccccc3C)c2C)n1 -0.359%
CCCCN(C(=O)C(C)Oc1ccc(Br)cc1)c1c(N)n(CC(C)C)c(=O)[nH]c1=O (stereo not drawn) 2.89%
CCOC(=O)N1CCN(C(=S)NC(=O)c2cccc(OC)c2)CC1 -2.68%
Nc1nc(SCC(=O)N2CCCCC2)[nH]c(=O)c1NC(=O)c1cccs1 -2.83%
CCN(C(=O)c1cccc(S(=O)(=O)N2CCc3ccccc32)c1)C1CCS(=O)(=O)C1 (stereo not drawn) -0.651%
Cc1c(C)n(Cc2ccccc2)c2ncnc(Cl)c12 0.034%
O=C(Nc1ccc2c(c1)OCO2)N1CCCc2ccccc21 1.73%
COc1cccc(OC)c1C(=O)Nc1cc(C)on1 1.95%
CCc1noc(C)c1C(=O)N1CCCC(N2CCN(c3ccc(F)cc3)CC2)C1 (stereo not drawn) 0.418%
CN(CC(=O)Nc1ccc(N2CCOCC2)cc1)C(=O)CSc1ccc(Br)cc1 -1.1%
Oc1ccccc1C=Nc1ccccc1-c1nc2ccccc2[nH]1 0.308%
O=C(NCCCO)c1ccc2nc(-c3ccco3)c(-c3ccco3)nc2c1 -18%
